Screens as filed in PubChem BioAssay.
In the library only some 12% were active in any assay of this set; here they are far more common.
CHOP inh = CHOP inhibition in unfolded protein response. CHO-K1 CHOP-promoter luciferase, tunicamycin-induced, 15-18 h. inhibition, % at 10 µM. actives 3.8% (n = 220,000);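 active = compounds that reduced the stress-induced luciferase reporter signal by more than about 70% of percent inhibition, limit read from the data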;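 note: 0% = tunicamycin plus vehicle and 100% = wells without tunicamycin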
L major viab = reduces viability of Leishmania major promastigotes; resazurin fluorescence viability; inhibition, % at 10 µM; actives 9% (n = 200,000); AID 1063; in the data active = inhibition above about 50%;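 note: promastigotes grown with compound for 44 hours at 28 °C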
Arbovirus inh = arbovirus infection inhibition; arbovirus infection cell-based antiviral screen; inhibition, % at 10 µM; actives 0.37% (n = 200,000); in the data active = inhibition above about 30%
WT yeast gro inh = growth inhibition of WT yeast, mitochondrial fusion screen | AID 1362 | inhibition, % at 10 µM | mitochondrial fusion phenotypic screen, WT strain | actives 2.1% (n = 190,000); in the data active = inhibition above about 58%; tested in S. cerevisiae
* = called active by the depositor; x = no result given.

SMILES	CHOP inh	L major viab	Arbovirus inh	WT yeast gro inh
CC(NC(=O)Nc1cccc([N+](=O)[O-])c1)(C(F)(F)F)C(F)(F)F	24.7	27.3	7.6	2.9
COCCOC(=O)c1c(NC(=O)CN2c3ccccc3CC2C)sc(C(N)=O)c1C (configuration not stated)	10.2	1.2	5.2	-4.7
O=C(Cc1ccccc1)NCC(=O)N1CCCCCC1	20.2	-6.9	3.1	-15.3
NC(=S)N/N=C\c1ccccc1OCc1ccccc1	18.8	67.9*	-27.1	54.1
O=C(CCn1c(=O)oc2ccccc21)NCc1cccs1	24.9	0.5	-1.4	-13.3
Cc1ccc(N=C(NOC(=O)c2ccccc2)c2nonc2N)c(C)c1	53.0	7.4	4.1	3.2
COc1cccc(NC(=O)Nc2ccc(Br)cn2)c1	-7.3	x	x	x
COc1ccc(/C=C2/C(=O)N(CC3CCCO3)C(=S)N2C)c(OC)c1 (configuration not stated)	47.6	6.9	51.9*	-8.9
C=CCn1c(=O)c(C(=O)Nc2ccccc2C(=O)OCC)c(O)c2ccccc21	12.4	68.0*	-15.3	-2.1
CSc1nc(O)c(/C=C2\C=Nc3ccccc32)[nH]1	10.9	4.0	-1.0	27.5
CCOC(=O)C1CCN(Cc2cc(C(C)(C)C)c(O)c(C(C)(C)C)c2)CC1	27.7	41.8	15.2	-1.7
CCN(CC)C(=O)C1CCCN(c2ccc([N+](=O)[O-])cc2/C=N/NC(=O)c2ccc([N+](=O)[O-])cc2)C1 (configuration not stated)	31.0	52.9*	6.7	-5.8
Cc1cc(C(F)F)n2nc(C(=O)Nc3sc4c(c3C#N)CCC4)nc2n1	5.5	-1.2	1.7	0.4
CC(=O)Nc1ccc(S(=O)(=O)Nc2nc3ccc(C)cc3s2)cc1	3.6	-17.8	5.3	-3.4
CC(C)CC[n+]1ccn(-c2nc3ccccc3nc2[N-]S(=O)(=O)c2ccc(Cl)cc2)c1	25.9	x	x	x
N#Cc1nc(-c2cccs2)oc1NCC1CCCO1 (configuration not stated)	-3.0	-2.0	1.9	4.8
Nc1[nH]n2c(=O)c3c(nc2c1N=Nc1ccccc1)CCCC3	-85.9	90.9*	-14.7	80.1*
CC(=O)NC(=S)NNC(=O)CCc1ccccc1	23.8	20.3	-1.3	-0.2
COc1ccc2[nH]c3c(N4CCC(O)(c5cccc(C(F)(F)F)c5)CC4)ncnc3c2c1	35.5	100.4*	-30.2	29.9
COc1ccccc1NC(=S)NNC(=O)c1cc(C)nn1C	-27.4	-4.3	5.2	13.6
CCCc1[nH]nc2c1C(c1ccc(O)c(OC)c1)C(C#N)=C(N)O2 (configuration not stated)	-6.0	80.0*	-1.1	10.3
CCN(CC)CCOc1ccc2nc(N(C)C)sc2c1	-6.3	36.1	-3.9	-10.2
COc1ccc2nc3sc(C(=O)NCCN4CCc5ccccc5C4)cc3cc2c1	35.0	43.8	15.8	32.5
CCOC(=O)c1sc(Nc2nc3c(OC)cccc3s2)nc1C	72.6*	72.7*	-10.4	2.7
Cc1ccc(NC(=O)CN(C)CC(=O)Nc2ccccc2Oc2ccccc2)cc1	30.9	-5.2	8.1	16.4
SMILES	CHOP inh	L major viab	Arbovirus inh	WT yeast gro inh
COCCn1nnnc1CN(CCc1ccccc1)Cc1cc2ccc(C)cc2[nH]c1=O	65.7	100.3*	-5.2	-15.0
CCOc1ccc(C(=O)OCC(=O)Nc2cc(C)on2)cc1OCC	27.4	-5.5	-3.5	9.8
OCCNC1=NCCN1	-6.1	-3.3	0.4	-6.2
O=C(Nc1ccc(Cl)c(Cl)c1)N1CCSCC1	33.5	74.0*	6.5	-8.8
O=C(O)c1ccc(C2NCC(c3ccccc3Cl)c3c2[nH]c2ccccc32)cc1 (configuration not stated)	5.4	-4.7	4.3	-4.3
CC1(CC(=O)N/N=C/c2cc(Br)c(O)cc2O)OCCO1	50.3	90.9*	-22.2	15.7
O=C(CSCc1ccccc1Cl)Nc1c[nH]c(=O)[nH]c1=O	-15.4	59.5*	-1.4	-11.1
C/C(=N\Nc1nc2ccccc2s1)c1ccc(Br)s1	11.5	17.4	-21.3	94.3*
O=C(N/N=C/c1c(O)ccc2ccccc12)c1[nH]ncc1Br	77.9*	99.8*	-18.3	4.5
CCCCOc1ccc(C2NC(=O)NC(C)=C2C(C)=O)cc1OCC (configuration not stated)	14.8	-3.2	-4.9	-2.4
COc1cc(OC)cc(C(=O)Nc2nnc(-c3cccnc3)o2)c1	0.4	36.3	-1.6	22.0
O=C(N/N=C/c1c[nH]c2ccccc12)c1ccncc1	12.6	55.8*	7.4	1.4
Oc1ccc(/C=N/N=C(c2ccccc2)c2ccccc2)c(O)c1O	70.2*	-7.0	-18.9	-12.4
CC(C)CNC(=O)c1cccc(NC(=O)Cc2ccc(Br)cc2)c1	33.2	-0.4	-4.5	8.6
c1ccc2c(c1)ncn2CCCCOc1ccc2c(c1)CCC2	70.4*	55.5*	-32.5	69.2*
CC(C)(C)NC(=O)c1ccc(Sc2ccccc2)c([N+](=O)[O-])c1	7.2	2.8	-2.9	26.3
CN(Cc1ccccc1)c1nc2c(c(=O)[nH]c(=O)n2C)n1CCCc1ccccc1	45.8	53.6*	-12.9	48.4
CN(C)S(=O)(=O)N1CCC(CO)(Cc2cccc(C(F)(F)F)c2)CC1	13.8	9.7	-5.6	10.6
COc1ccc(CCN2C(=O)c3ccncc3C2=O)cc1OC	-20.4	-6.3	4.5	-24.6
O=C(Nc1nc(-c2ccc(S(=O)(=O)N3CCCC3)cc2)cs1)c1cccs1	43.3	99.8*	3.8	6.6
CCN(CC)S(=O)(=O)c1ccc(Cl)c(NC(=O)COC(=O)c2ccc([N+](=O)[O-])o2)c1	12.0	x	x	x
CCN(Cc1ccccc1)S(=O)(=O)c1cc(C(=O)NCC2CCCCC2)ccc1OC	33.9	98.4*	-6.9	8.0
O=C(OCc1nnc(-c2ccccc2)o1)c1ccc2c(c1)OCCO2	75.8*	-3.9	-5.6	7.4
O=C(CCC(=O)N1CCN(S(=O)(=O)c2ccc(Cl)cc2)CC1)Nc1ccc2ccccc2c1	58.8	81.4*	0.9	-19.8
CN1CCN(CC(O)c2ccccc2)CC1 (configuration not stated)	80.1*	-2.2	4.9	4.7
SMILES	CHOP inh	L major viab	Arbovirus inh	WT yeast gro inh
OC(COc1ccc2ccccc2c1)CN1CCCC1 (configuration not stated)	-11.5	74.1*	-1.0	5.9
CC(Nc1ccccc1)c1cc(Cl)ccc1O (configuration not stated)	11.2	96.0*	1.0	-4.0
CCCCc1nn(-c2cc(Cl)ccc2OC)c2c1C(=O)CC(C)(C)C2	81.4*	19.0	-36.0	11.2
COc1ccc(C2=Nn3c(nnc3-c3ccc(OC)cc3)SC2)cc1	x	60.9*	-17.9	6.0
Cc1cc(SCC(=O)NCCC2=CCCCC2)nc2ccccc12	56.8	2.0	3.0	69.3*
CCCCn1c(NC(=O)c2ccccc2)nc2ccccc21	3.8	95.6*	-22.0	34.6
COc1ccc(C2C(=O)N(C3CCCCC3)CC(=O)N2CC2COc3ccccc3O2)cc1 (configuration not stated)	-17.0	18.8	7.9	9.4
CC(=O)NCCn1c(SCc2cc(=O)n3cc(Cl)ccc3n2)nc2ccccc2c1=O	31.0	-5.6	1.9	-14.1
